Source: PubChem BioAssay (EPA / NIEHS)
Results filed as inconclusive are left out. Activity calls are given as the source filed them. Rule for the calls: active = hit-call score of the fitted dose curve at least 0.9, where 1 is the maximum; inconclusive = response in the unintended direction; inactive = score below 0.9.

Assay: ATG_GAL4_TRANS: Attagene TRANS-FACTORIAL HepG2 Assay for GAL4 (Internal Marker) (AID 2282976)
Details: HepG2 Attagene TRANS GAL4 internal marker reporter
Method: ATG_TRANS is a cell-based, multiplexed-readout assay that uses HepG2, a human liver cell line, with measurements taken at 24 hours after chemical dosing in a 24-well plate.ATG_GAL4_TRANS is one of 30 assay component(s) measured or calculated from the ATG_TRANS assay. It is designed to make measurements of mRNA induction, a form of inducible reporter, as detected with fluorescence intensity signals by Reverse transcription polymerase chain reaction (RT-PCR) and Capillary electrophoresis technology.Data from the assay component ATG_GAL4_TRANS was analyzed into 1 assay endpoint. This assay endpoint, ATG_GAL4_TRANS, was analyzed in the positive analysis fitting direction relative to DMSO as the negative control and baseline of activity. Using a type of inducible reporter, measures of mRNA for gain-of-signal activity can be used to understand the background control at the transcription factor-level as they relate to the gene . Furthermore, this assay endpoint can be referred to as a secondary readout, because this assay has produced multiple assay endpoints where this one serves a background control function. To generalize the intended target to other relatable targets, this assay endpoint is annotated to the background measurement intended target family, where the subfamily is baseline control.
Human liver HepG2 cells are transiently transfected with multiple reporter transcription units (MRTUs) in 6-well plates using FuGene 6 reagent (Roche; 3 ml FuGene/1 mg DNA). The MRTU constructs are regulated by a cis-regulating element (promoter). […] A major difference between the CIS and TRANS system is that in CIS activities of endogenous TFs are measured, whereas the TRANS assay evaluates changes in activities of exogenous, chimeric NR-Gal4 proteins. […] At the end of 24 hour incubation, total RNA was isolated using TriZol reagent (Invitrogen). The isolated RNA is then reverse-transcribed using oligo(dT) primer and Mo-MLV reverse transcriptase (Invitrogen) with DNAse I (Ambion) treatment for 30 min. The one-tenth of the produced cDNA was amplified by PCR using Taq DNA polymerase (Invitrogen) and two reporter sequence-specific primers. The PCR products were fluorescently labeled by primer extension with 6-arboxyfluorescein (6-FAM) 5'-labeled reporter sequence-specific primer (2 min at 95 C, 20 s at 68 C and 10 min at 72 C) and these products were digested with 5U of HpaI (New England Biolabs) for 2h at 37 C. The fragments were purified using Qiaquick PCR columns (Qiagen), analyzed on an ABI 3130xL genetic analyzer (Applied Biosystems) with peak positions identified by using a set of X-rhodamine (ROX)-labeled MapMarker1000 molecular weight standards (BioVentures). The raw capillary electrophoresis data was processed using Attagraph software (Attagene).

| SMILES | outcome |
| --- | --- |
| O=C1NC2NC(=O)NC2N1 (stereo not given) | inactive |
| N#Cc1cscn1 | inactive |
| OCCCCC(O)CO (stereo not given) | inactive |
| CC(=O)CC(=O)Nc1ccccc1 | inactive |
| CCCCCCC(C)(C)S | inactive |
| CC1=NN(c2ccc(S(=O)(=O)O)cc2)C(=O)C1 | inactive |
| C[Si](C)(C)O[Si](C)(C)C | inactive |
| Nc1c(Cl)cc(Cl)cc1[N+](=O)[O-] | inactive |
| CCC(=O)O[C@@H]1C[C@H]2CC[C@]1(C)C2(C)C | inactive |
| Cc1ncc([N+](=O)[O-])n1CCO | inactive |
| C[C@@H]1CCN(C(=O)[C@H](CCCN=C(N)N)NS(=O)(=O)c2cccc3c2NC[C@H](C)C3)[C@@H](C(=O)O)C1 | inactive |
| COc1ccc(CCN2CCC(Nc3nc4ccccc4n3Cc3ccc(F)cc3)CC2)cc1 | inactive |
| BrCc1cccc(Oc2ccccc2)c1 | inactive |
| Cc1cc(CCC(=O)OCCOCCOCCOC(=O)CCc2cc(C)c(O)c(C(C)(C)C)c2)cc(C(C)(C)C)c1O | inactive |
| CN1C(=O)c2ccccc2C1=O | inactive |
| CC1CC(O)CC(C)(C)C1 (stereo not given) | inactive |
| CCCCC1CCC(O)CC1 (stereo not given) | inactive |
| CCC(=O)OCCOc1ccccc1 | inactive |
| CCC(C)=O | inactive |
| CC1(C)COCN1 | inactive |

| SMILES | outcome |
| --- | --- |
| C=CCCCCCCCCCC | inactive |
| O=c1[nH]c(=O)c2cn[nH]c2[nH]1 | inactive |
| CCOC(=O)CCc1ccccc1 | inactive |
| NC(=S)NNC(N)=S | inactive |
| CCCCN(CCCC)C(=O)N(CCCC)CCCC | inactive |
| Cc1ccc(C)o1 | inactive |
| COc1ccccc1N=Nc1c(S(=O)(=O)O)cc2cc(S(=O)(=O)O)cc(NC(C)=O)c2c1O | inactive |
| CC=CC=CCOC(=O)C(C)C | inactive |
| CC(C)(C)CC(C)(C)c1ccc(OCCOCC[N+](C)(C)Cc2ccccc2)cc1 | inactive |
| O=C(Nc1ccc2c(c1)Cc1ccccc1-2)C(F)(F)F | inactive |
| Clc1ccc(C(c2ccccc2Cl)C(Cl)Cl)cc1 (stereo not given) | inactive |
| Cc1ccc(S(=O)(=O)Oc2ccc(N=Nc3ccc(-c4ccc(N=Nc5c(O)ccc6cc(S(=O)(=O)O)cc(S(=O)(=O)O)c56)c(C)c4)cc3C)cc2)cc1 | inactive |
| C=C(C)C(=O)OCCOCCOCCOC(=O)C(=C)C | inactive |
| CCCCC(CC)COC(C)=O (stereo not given) | inactive |
| C=COCCOCCOC=C | inactive |
| CCCCCCCCCCCC(=O)OCC(O)CO (stereo not given) | inactive |
| O=C(Nc1ccc2c(O)c(N=Nc3ccc(N=Nc4ccc(S(=O)(=O)O)cc4)cc3)c(S(=O)(=O)O)cc2c1)c1ccccc1 | inactive |
| CCCC(=O)OC(C)(C)Cc1ccccc1 | inactive |
| Nc1ccc(NCCO)c([N+](=O)[O-])c1 | inactive |
| COC(C)(C)CC(C)=O | inactive |
